Experimental findings from PubChem BioAssay are described below.

Molecules are shown by their SMILES. Calls of active or inactive are those of the source.

In one assay the target is Albumin (Bos taurus) (UniProt P02769). Put plainly: compounds binding labelled BSA control protein – biochemical, small-molecule microarray, Alexa647 label, 635/667 nm fluorescence, artefact control for SMM control protein annotation, profiling panel (AID 1118).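 Further: score merges 667 nm emission intensity and signal-to-noise per printed compound spot.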 The following applies: BSA-A647 binding, fluorescence 635 nm, higher = more signal.
Chain of Albumin (Bos taurus) (P02769 whole entry, looked up): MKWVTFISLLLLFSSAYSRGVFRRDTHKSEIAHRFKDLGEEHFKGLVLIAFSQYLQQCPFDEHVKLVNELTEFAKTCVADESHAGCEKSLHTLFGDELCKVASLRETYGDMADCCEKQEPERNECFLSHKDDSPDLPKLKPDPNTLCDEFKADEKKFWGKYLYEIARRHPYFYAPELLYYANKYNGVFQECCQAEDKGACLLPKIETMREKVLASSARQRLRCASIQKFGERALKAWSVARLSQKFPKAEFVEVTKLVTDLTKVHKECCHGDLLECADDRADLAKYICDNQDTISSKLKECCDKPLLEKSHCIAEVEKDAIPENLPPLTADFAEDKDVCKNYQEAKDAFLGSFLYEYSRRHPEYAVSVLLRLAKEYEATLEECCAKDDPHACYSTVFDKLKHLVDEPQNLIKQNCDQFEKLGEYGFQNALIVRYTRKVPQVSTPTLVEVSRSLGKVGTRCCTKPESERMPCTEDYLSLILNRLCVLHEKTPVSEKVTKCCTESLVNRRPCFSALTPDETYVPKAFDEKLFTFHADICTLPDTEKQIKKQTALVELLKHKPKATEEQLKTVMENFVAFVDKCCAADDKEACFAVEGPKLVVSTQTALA
Assay [1] can be described thus: probe aXIP binding to arrayed compounds – biochemical, NeuroSMM set, 635/667 nm fluorescence, primary screen (AID 1119).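 Further: probe is the protein aXip251-270 applied at 1 µg/mL to compound-printed slides; binding of probe to printed compounds measured as 667 nm fluorescence plus signal to noise.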 The following applies: small-molecule microarray, higher = more signal, called active from +8 up or from −8 down.
Assay [2] can be described thus: probe aNOTCH3 binding on compound microarray – biochemical, small-molecule microarray, 635/667 nm fluorescence, primary screen (AID 1120).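 Further: probe is a biotin-tagged antibody raised against NOTCH3 rather than NOTCH3 protein; score merges spot fluorescence near 667 nm with spot signal to noise.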 The settings on record: higher = more signal.
Assay [3] in a line: probe aNOTCH2 binding on compound microarray – biochemical, small-molecule microarray, 635/667 nm fluorescence, primary screen (AID 1121).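 Further: score merges feature fluorescence read at 667 nm with its signal to noise.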 The following applies: higher = more signal.
For assay [4], the target named is Carbonic anhydrase 2 (Homo sapiens) (UniProt P00918). The experiment in a line: compounds binding carbonic anhydrase 2 – biochemical, small-molecule microarray, Alexa647-labelled CAII, profiling panel (AID 1122). The settings on record: CAII-A647 binding fluorescence, higher = more signal.
Assay [5] is described as follows: COS7 lysate on small-molecule microarray, probe aHis, 635 nm (AID 1123).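 Further: z-score combines 667nm fluorescence intensity with signal-to-noise per printed compound spot.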 The settings on record: COS7 cell lysate, fluorescence, higher = more signal.
Assay [6] in a line: probe aLAP1 signal on lysate-treated microarray – cell lysate, small-molecule microarray, COS7 lysate, primary screen (AID 1124).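 Further: lysate comes from COS7 cells expressing LAP1 and is applied at 0.3 µg/mL; score merges spot fluorescence near 667 nm with signal-to-noise over triplicate slides.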 The settings on record: probe aLAP1, fluorescence, higher = more signal.
A further assay has as its system Sam68 (KHDRBS1). Put plainly: compounds binding KHDRBS1 protein – biochemical, small-molecule microarray, 635 nm fluorescence, primary screen (AID 1125).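 Further: score merges 667 nm channel intensity with signal to noise over triplicate slides.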 The settings on record: higher = more signal.
In assay [7] the test system is Chordin-like protein 2 (CHRDL2). The experiment in a line: compounds binding chordin-like 2 – biochemical, small-molecule microarray, 635 nm fluorescence, primary screen (AID 1126).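 Further: printed compound slides probed with Chrdl2 protein at 4 µg/mL for 1 h at 4 C; score merges 667 nm emission intensity with signal to noise over three replicate slides.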 The following applies: fluorescence 635 nm, higher = more signal.
The target of assay [8] is Concanavalin-A (Canavalia ensiformis) (UniProt P02866). The experiment in a line: compounds binding concanavalin A lectin – biochemical, small-molecule microarray, Alexa647 label, 635 nm, artefact control for SMM control protein annotation, primary screen (AID 1127).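 Further: z combines 667 nm emission intensity with signal-to-noise across three replicate slides.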 The settings on record: ConA-A647 binding fluorescence, higher = more signal.
Chain of Concanavalin-A (Canavalia ensiformis) (P02866 whole entry, looked up): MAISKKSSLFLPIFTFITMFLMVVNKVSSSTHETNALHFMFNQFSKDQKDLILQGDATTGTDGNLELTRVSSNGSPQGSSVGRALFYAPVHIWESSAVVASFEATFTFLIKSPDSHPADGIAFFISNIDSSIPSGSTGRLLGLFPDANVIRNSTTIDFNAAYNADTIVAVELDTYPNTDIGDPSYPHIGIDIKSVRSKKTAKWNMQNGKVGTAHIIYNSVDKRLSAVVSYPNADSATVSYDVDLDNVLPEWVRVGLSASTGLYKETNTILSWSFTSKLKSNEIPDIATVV

`COc1cccc([C@H]2Oc3ccc(OC)cc3C(=NO[C@@H](C)c3cn([C@H](CO)Cc4ccccc4)nn3)[C@@H]2O)c1`: the composite z-score was 0.874 in the assay with Albumin (Bos taurus); -0.132 in [2]; -0.207 in assay [3]; -0.0163 in [4]; 0.107 in [5]; 0.664 in [6]. The composite z-score with Sam68 (KHDRBS1) is -0.0592; in assay [7] it was -0.54; in assay [8], 0.373. The composite Z-score in assay [1] was 0.637 (inactive).
As to `CO[C@H]1COC(=O)CC=C[C@@H](C)[C@H](OC)COC(=O)[C@@H]2CCCN2C(=O)CC=C[C@@H]1C`, the composite z-score with Albumin (Bos taurus) was -0.871; in [2], -0.0077; in assay [3], -0.107; in [4], -0.377; in assay [5], -0.339; in [6], -0.322. Also, the composite z-score with Sam68 (KHDRBS1) is 0.672; in assay [7], 1.32; in [8], -0.222. Moreover, the composite Z-score in [1] was 0.668 (inactive).
As for `C=C(C)C(=O)OCC1CN2[C@@H](CC[C@@H](C)[C@@H]2c2ccc(Br)cc2)C(=O)O1` (stereo not given in full), the composite z-score in the assay with Albumin (Bos taurus) is 0.188; in [2], 0.0539; in [3], -0.11; in assay [4], -0.062; in [5] it was 0.0971; in assay [6], -0.126. For the same compound, the composite z-score turned out to be 0.671 with Sam68 (KHDRBS1), 0.691 in [7] and 0.59 in assay [8]. In addition, the composite Z-score in assay [1] was -0.168 (inactive).
For the compound `CO[C@@H]1COC(=O)[C@H](CCSC)NC(=O)CC=C[C@@H](C)COC(=O)CCC[C@H]1C`, the composite z-score with Albumin (Bos taurus) was -0.978; in assay [2], -0.0284; in assay [3], -0.147; in [4], -0.654; in assay [5], -1.31; in [6] it was 1.01. Further, the values for the composite z-score (with Sam68 (KHDRBS1); in assay [7]; in [8]) were 0.973, 1.68 and -1.11, respectively. In addition, the composite Z-score in [1] is 1.81 (inactive).
Regarding `O=C1C=C[C@@H](O)[C@@H]2[C@@H]3C(=O)N(c4ccc(F)cc4F)C(=O)[C@@H]3CC[C@@H]12`, the composite z-score in the assay with Albumin (Bos taurus) is 0.351; in assay [2], 0.0409; in assay [3], -0.0772; in assay [4], -0.0233; in [5], -0.303; in assay [6], -0.113. The composite z-score with Sam68 (KHDRBS1) stood at 0.157; in [7], 0.717; in assay [8], 0.753. Also, the composite Z-score in assay [1] is 0.331 (inactive).
Regarding `O=C(C=Cc1ccc2c(c1)OCO2)c1ccc(F)cc1`, the composite z-score with Albumin (Bos taurus) was -0.744; in [2] it was 0.278; in assay [3] it was -0.0811; in [4], -0.236; in [5], -0.542; in assay [6], 0.134. Further, the results for the composite z-score (with Sam68 (KHDRBS1); in assay [7]; in [8]) were -0.21, 1.31 and 0.108, respectively. Also, in [1], the composite Z-score is -0.188 (inactive).
Take `COC(=O)[C@H](C)NC(=O)CCC1CC(OC(=O)NCc2ccc3c(c2)OCO3)CC2(CCCC(COC(=O)NCC3CCCCC3)O2)O1` (stereo not given in full): the composite z-score with Albumin (Bos taurus) was 0.569; in [2] it was -0.0111; in [3], -0.0947; in [4], 0.234; in assay [5] it was 1.19; in assay [6] it was -0.111. Also, the composite z-score was 1.29 in the assay with Sam68 (KHDRBS1), 0.435 in assay [7] and 1.05 in assay [8]. The composite Z-score in assay [1] is -0.0882 (inactive).
With `C[C@@H]1CC[C@H]2C(=O)O[C@@H](Cc3ccccc3)CN2[C@H]1c1ccc(Br)cc1`, the composite z-score with Albumin (Bos taurus) is 0.126; in assay [2], -0.0997; in [3], -0.106; in assay [4], 0.512; in [5], 0.871; in [6] it was 0.912. Further, the results for the composite z-score (in the assay on Sam68 (KHDRBS1); in [7]; in assay [8]) were 1.06, 0.227 and 0.266, respectively. The composite Z-score in assay [1] is -0.358 (inactive).
For the compound `COc1ccc(O[C@H]2C=C[C@@H](c3ccccc3)O[C@@H]2COC(=O)CCC(C)=NOC[C@@H](O)[C@H]2O[C@@H]3OC(C)(C)O[C@@H]3[C@H]2O)cc1`, the composite z-score is -0.0217 with Albumin (Bos taurus); -0.0284 in assay [2]; -0.101 in [3]; 0.325 in [4]; 0.337 in [5]; -0.123 in assay [6]. Moreover, the composite z-score in the assay with Sam68 (KHDRBS1) turned out to be 1.01; in [7] it was 0.728; in assay [8] it was 0.249. Moreover, the composite Z-score in assay [1] is -0.212 (inactive).
On to `CCOC(=O)NN=C1C[C@@H](O)[C@@H](O)[C@@H]2[C@@H]3C(=O)N([C@@H](C)c4ccccc4)C(=O)[C@@H]3CC[C@H]12`, for which the composite z-score with Albumin (Bos taurus) was 0.0904; in assay [2], -0.0647; in assay [3] it was -0.0424; in assay [4], -0.119; in [5], -0.156; in [6] it was -0.111. In addition, the composite z-score in the assay on Sam68 (KHDRBS1) was 0.338; in assay [7] it was 0.183; in [8] it was 0.297. In assay [1], the composite Z-score is -0.36 (inactive).
Turning to `CCOC(=O)[C@H](CC(C)C)NC(=O)CCC1CC(OC(=O)NCc2cccc3ccccc23)CC2(CCCC(COC(=O)NCCOc3ccccc3)O2)O1` (stereo not given in full), the composite z-score with Albumin (Bos taurus) was 0.496; in [2], -0.0048; in assay [3], 0.0174; in assay [4], 0.533; in assay [5] it was 0.684; in assay [6], 0.27. The composite z-score in the assay with Sam68 (KHDRBS1) stood at 1.32; in assay [7], 0.412; in assay [8], 1.06. Moreover, the composite Z-score in assay [1] was -0.309 (inactive).
For `COC(=O)C=CCCc1coc(C=CCNC(=O)OC)n1`, the composite z-score with Albumin (Bos taurus) was 0.266; in [2], 0.482; in [3] it was 0.16; in assay [4] it was 0.492; in assay [5], 0.32; in assay [6], 0.146. Besides, the values for the composite z-score (in the assay with Sam68 (KHDRBS1); in assay [7]; in [8]) were 0.654, 1.34 and -0.0726, respectively. In assay [1], the composite Z-score was 0.103 (inactive).
As to `O=C1C[C@@H](O)[C@@H](O)[C@@H]2[C@@H]3C(=O)N(C[C@@H]4CCCO4)C(=O)[C@@H]3CC[C@H]12`, the composite z-score is 0.225 with Albumin (Bos taurus); 0.0197 in assay [2]; -0.203 in assay [3]; 0.0413 in assay [4]; 0.157 in [5]; -0.117 in assay [6]. Also, the figures for the composite z-score (with Sam68 (KHDRBS1); in assay [7]; in [8]) were 0.354, 0.72 and 0.186, respectively. For the same compound, the composite Z-score in [1] is -0.472 (inactive).
As for `O=C1C[C@@H](O)[C@@H](O)[C@@H]2[C@@H]3C(=O)N(C[C@@H]4CCCO4)C(=O)[C@@H]3CC[C@@H]12`, the composite z-score in the assay with Albumin (Bos taurus) is -0.0039; in assay [2], 0.0547; in assay [3] it was -0.111; in assay [4], -0.0061; in [5], 0.725; in assay [6], 0.181. Moreover, the composite z-score in the assay on Sam68 (KHDRBS1) is 0.666; in [7], 0.348; in [8] it was 0.852. Moreover, in assay [1], the composite Z-score was -0.286 (inactive).
As to `CCOC(=O)NN=C1C[C@@H](O)[C@@H](O)[C@@H]2[C@@H]3C(=O)N([C@@H](C)c4ccccc4)C(=O)[C@@H]3CC[C@@H]12`, the composite z-score is -0.899 with Albumin (Bos taurus); 0.119 in assay [2]; -0.0968 in [3]; -0.0526 in assay [4]; -0.374 in assay [5]; 0.129 in assay [6]. Further, the composite z-score in the assay on Sam68 (KHDRBS1) is 1.23; in [7], 1.02; in [8], -1.09. Further, in assay [1], the composite Z-score was -0.491 (inactive).
On to `COc1ccc(O[C@H]2C=C[C@@H](c3ccccc3)O[C@@H]2CON=C(C)CCC(=O)OC[C@H]2O[C@H](c3ccccc3)C=C[C@@H]2Oc2ccc(OC)cc2)cc1`, for which the composite z-score was 0.12 with Albumin (Bos taurus); -0.165 in [2]; -0.123 in [3]; -0.62 in assay [4]; -1.14 in assay [5]; -0.295 in assay [6]. Also, the composite z-score with Sam68 (KHDRBS1) was -2.54; in assay [7], -0.633; in assay [8], -0.652. In [1], the composite Z-score was 0.456 (inactive).
Take `CCOC(=O)[C@H](Cc1ccccc1)NC(=O)CCC1CC(OC(=O)NCCc2ccc(F)cc2)CC2(CCCC(COC(=O)NCc3ccccc3)O2)O1` (stereo not given in full): the composite z-score is 0.0213 with Albumin (Bos taurus); -0.0711 in [2]; -0.124 in assay [3]; 0.108 in assay [4]; 0.244 in [5]; -0.106 in [6]. For the same compound, the results for the composite z-score (in the assay on Sam68 (KHDRBS1); in assay [7]; in assay [8]) were 1.2, 0.468 and 0.477, respectively. In addition, the composite Z-score in [1] was 0.42 (inactive).
